Reference: PubChem BioAssay (NCI)
About 79,000 compounds went through this panel and 15% of them were active in at least one assay; those are over-represented in the sample as a whole. Calls of active or inactive are those of the source. Rule as the data show it: active = growth inhibition above about 70%; inactive = the rest.

Experiments:
[1] = NCI Yeast Anticancer Drug Screen. Data for the rad52 strain (AID 147);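 also: 0% = growth of vehicle-treated control cultures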; conditions: S. cerevisiae rad52 mutant growth inhibition, stronger effect = higher value
Summary of the method: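 Screen used a yeast mutant impaired in DNA repair. After compound exposure, growth was measured. Values reflect inhibition compared with vehicle-treated cells.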

[2] = NCI Yeast Anticancer Drug Screen. Data for the wt1 strain (AID 149);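 also: 0% = growth of vehicle-treated wt1 cultures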; conditions: S. cerevisiae wt1 strain (SPY 50644) growth inhibition, stronger effect = higher value
Summary of the method: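 wt1 yeast, compound-treated; % growth inhibition vs vehicle control.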

[3] = NCI Yeast Anticancer Drug Screen. Data for the rad50EPP+ strain (AID 151);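 also: 0% = growth of vehicle-treated control cultures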; conditions: S. cerevisiae rad50 mutant strain, stronger effect = higher value
Summary of the method: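 Exposing the rad50EPP+ strain to each compound, growth was compared with vehicle-only cultures to give inhibition.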

[4] = NCI Yeast Anticancer Drug Screen. Data for the mgt1 strain (AID 153); conditions: S. cerevisiae mgt1 mutant growth inhibition, stronger effect = higher value
Summary of the method: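 Genetically defined yeast (mgt1) treated with compound; inhibition of growth expressed against vehicle-treated controls.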

[5] = NCI Yeast Anticancer Drug Screen. Data for the rad50 strain (AID 155);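 also: 0% = growth of vehicle-only cultures of the same strain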; conditions: S. cerevisiae rad50 strain growth inhibition, stronger effect = higher value
Summary of the method: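 Genetically altered yeast (DNA repair pathway); compound treatment; growth inhibition vs vehicle ctrl.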

[6] = NCI Yeast Anticancer Drug Screen. Data for the mec2-1 strain (AID 157); conditions: S. cerevisiae mec2-1 strain, stronger effect = higher value
Summary of the method: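 Readout is yeast growth inhibition, normalised to vehicle-treated controls, in the mec2-1 strain exposed to compound.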

[7] = NCI Yeast Anticancer Drug Screen. Data for the rad14 strain (AID 159);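 also: 0% = growth of vehicle-treated control cultures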; conditions: S. cerevisiae rad14 strain growth inhibition, stronger effect = higher value
Summary of the method: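 Test compounds were applied to a repair-deficient yeast strain. Its growth was then compared with that of cultures given vehicle alone, and inhibition was expressed relative to those controls.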

[8] = NCI Yeast Anticancer Drug Screen. Data for the sgs1 mgt1 strain (AID 161);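 also: 0% = growth of cultures given vehicle only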; conditions: S. cerevisiae sgs1 mgt1 strain, stronger effect = higher value
Summary of the method: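 This yeast growth screen uses a strain with defined DNA-repair lesions; compound-treated growth is compared with vehicle-treated growth.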

[9] = NCI Yeast Anticancer Drug Screen. Data for the CLN2oe strain (AID 163);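 also: 0% = growth of vehicle-only control cultures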; conditions: S. cerevisiae CLN2oe strain, stronger effect = higher value
Summary of the method: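 Values reflect how much compound exposure reduced yeast growth, referenced to vehicle-exposed cells. Assay organism is a strain with a defined genetic change affecting cell-cycle control.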

[10] = NCI Yeast Anticancer Drug Screen. Data for the cln2 rad14 strain (AID 165);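 also: 0% = growth equal to vehicle treated cultures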; conditions: S. cerevisiae cln2 rad14 strain, stronger effect = higher value
Summary of the method: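 Relative to vehicle controls, growth inhibition of compound-treated cln2 rad14 yeast was recorded.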

[11] = NCI Yeast Anticancer Drug Screen. Data for the bub3 strain (AID 167); conditions: S. cerevisiae bub3 mutant strain, stronger effect = higher value
Summary of the method: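 Yeast carrying a defined mutation is treated with each compound, and growth is compared with that of vehicle-exposed cells to give inhibition.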

[12] = NCI Yeast Anticancer Drug Screen. Data for the wt2 strain (AID 169);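 also: 0% = growth of vehicle-treated yeast cultures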; conditions: S. cerevisiae wt2 strain growth inhibition, stronger effect = higher value
Summary of the method: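 Values express reduction in yeast growth under compound treatment, referenced to vehicle-treated cells.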

[13] = NCI Yeast Anticancer Drug Screen. Data for the mlh1 strain (AID 171);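 also: 0% = growth of vehicle-treated control cultures of the same strain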; conditions: S. cerevisiae mlh1 strain growth inhibition, stronger effect = higher value
Summary of the method: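 Steps: expose the defined-mutant yeast strain to compound; expose a parallel culture to vehicle; measure growth; express compound effect as inhibition relative to the vehicle culture.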

[14] = NCI Yeast Anticancer Drug Screen. Data for the sgs1 strain (AID 173);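 also: 0% = growth of vehicle-only control cultures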; conditions: S. cerevisiae sgs1 mutant, stronger effect = higher value
Summary of the method: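 Treat defined-mutant yeast with compound; measure growth; calculate inhibition relative to vehicle-treated cells.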

[15] = NCI Yeast Anticancer Drug Screen. Data for the mlh1 rad18 strain (AID 175); conditions: S. cerevisiae mlh1 rad18 strain growth inhibition, stronger effect = higher value
Summary of the method: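 Test agents were incubated with a yeast strain of defined genotype (DNA damage repair defect). Inhibition of growth was derived by comparison with vehicle-exposed cultures.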

[16] = NCI Yeast Anticancer Drug Screen. Data for the rad18 strain (AID 177); conditions: S. cerevisiae rad18 mutant growth inhibition, stronger effect = higher value
Summary of the method: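 A genetically defined yeast mutant impaired in DNA damage repair was treated with test compounds, then its growth was measured against cultures receiving vehicle alone.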

[17] = at 5.0 µM (retest, dose inferred, filed as 0.5)
[18] = at 50.0 µM (retest, dose inferred, filed as 5.0)

Measured: growth inhibition

CC[C@@]1(O)C(=O)OCc2c1cc1n(c2=O)Cc2cc3ccccc3nc2-1
active: [1]; at 1.2 µM 97% | [1]; at 3.7 µM 98% | [1]; at 11.0 µM 98% | [1]; at 33.0 µM 97% | [1]; at 100.0 µM 95% | [2]; at 11.0 µM 90% | [2]; at 33.0 µM 94% | [2]; at 100.0 µM 95% | [3]; at 1.2 µM 89% | [3]; at 3.7 µM 95% | [3]; at 11.0 µM 97% | [3]; at 33.0 µM 97% | [3]; at 100.0 µM 96% | [4]; at 11.0 µM 79% | [4]; at 33.0 µM 91% | [4]; at 100.0 µM 92% | [5]; at 1.2 µM 97% | [5]; at 3.7 µM 97% | [5]; [17] 97% | [5]; at 11.0 µM 96% | [5]; at 33.0 µM 96% | [5]; [18] 97% | [5]; at 50.0 µM 86.9% | [5]; at 100.0 µM 95% | [6]; at 3.7 µM 95% | [6]; [17] 73% | [6]; at 11.0 µM 97% | [6]; at 33.0 µM 98% | [6]; [18] 98% | [6]; at 50.0 µM 88.2% | [6]; at 100.0 µM 97% | [7]; at 11.0 µM 89% | [7]; at 33.0 µM 97% | [7]; at 100.0 µM 96% | [8]; [18] 95% | [8]; at 50.0 µM 81.7% | [9]; at 11.0 µM 89% | [9]; at 33.0 µM 93% | [9]; at 100.0 µM 91% | [10]; [18] 89% | [11]; at 11.0 µM 90% | [11]; at 33.0 µM 95% | [11]; [18] 90% | [11]; at 50.0 µM 78.5% | [11]; at 100.0 µM 96% | [12]; at 11.0 µM 92% | [12]; at 33.0 µM 97% | [12]; at 100.0 µM 96% | [13]; at 11.0 µM 84% | [13]; at 33.0 µM 93% | [13]; at 100.0 µM 93% | [14]; at 3.7 µM 82% | [14]; at 11.0 µM 95% | [14]; at 33.0 µM 96% | [14]; at 100.0 µM 95% | [15]; [18] 93% | [15]; at 50.0 µM 81.7% | [16]; at 11.0 µM 89% | [16]; at 33.0 µM 93% | [16]; at 100.0 µM 94%
inactive: [2]; at 1.2 µM 2% | [2]; at 3.7 µM 39% | [4]; at 1.2 µM 0% | [4]; at 3.7 µM 6% | [6]; at 1.2 µM 47% | [7]; at 1.2 µM 21% | [7]; at 3.7 µM 55% | [8]; [17] 53% | [9]; at 1.2 µM 8% | [9]; at 3.7 µM 55% | [10]; [17] 14% | [10]; at 50.0 µM 58% | [11]; at 1.2 µM -12% | [11]; at 3.7 µM 15% | [11]; [17] -16% | [12]; at 1.2 µM 17% | [12]; at 3.7 µM 57% | [13]; at 1.2 µM -2% | [13]; at 3.7 µM 35% | [14]; at 1.2 µM 29% | [15]; [17] 39% | [16]; at 1.2 µM -6% | [16]; at 3.7 µM 20%

CC[C@](O)(C(=O)O)c1cc2n(c(=O)c1CO)Cc1cc3ccccc3nc1-2
inactive: [2]; at 1.2 µM 0% | [2]; at 3.7 µM 10% | [2]; at 11.0 µM 67% | [4]; at 1.2 µM -1% | [4]; at 3.7 µM 7% | [4]; at 11.0 µM 67% | [6]; at 1.2 µM 14% | [7]; at 1.2 µM 3% | [7]; at 3.7 µM 29% | [9]; at 1.2 µM -7% | [9]; at 3.7 µM 36% | [10]; [17] 66% | [11]; at 1.2 µM -16% | [11]; at 3.7 µM -3% | [11]; [17] 58% | [11]; at 11.0 µM 67% | [12]; at 1.2 µM -3% | [12]; at 3.7 µM 13% | [13]; at 1.2 µM 3% | [13]; at 3.7 µM 21% | [16]; at 1.2 µM 4% | [16]; at 3.7 µM 29%
active: [1]; at 1.2 µM 92% | [1]; at 3.7 µM 94% | [1]; at 11.0 µM 95% | [1]; at 33.0 µM 96% | [1]; at 100.0 µM 96% | [2]; at 33.0 µM 92% | [2]; at 100.0 µM 94% | [3]; at 1.2 µM 80% | [3]; at 3.7 µM 93% | [3]; at 11.0 µM 96% | [3]; at 33.0 µM 97% | [3]; at 100.0 µM 98% | [4]; at 33.0 µM 80% | [4]; at 100.0 µM 95% | [5]; at 1.2 µM 95% | [5]; at 3.7 µM 97% | [5]; [17] 97% | [5]; at 11.0 µM 97% | [5]; at 33.0 µM 97% | [5]; [18] 98% | [5]; at 50.0 µM 98.3% | [5]; at 100.0 µM 97% | [6]; at 3.7 µM 82% | [6]; [17] 95% | [6]; at 11.0 µM 94% | [6]; at 33.0 µM 95% | [6]; [18] 98% | [6]; at 50.0 µM 97% | [6]; at 100.0 µM 96% | [7]; at 11.0 µM 81% | [7]; at 33.0 µM 93% | [7]; at 100.0 µM 96% | [8]; [17] 88% | [8]; [18] 97% | [8]; at 50.0 µM 97.2% | [9]; at 11.0 µM 88% | [9]; at 33.0 µM 93% | [9]; at 100.0 µM 96% | [10]; [18] 96% | [10]; at 50.0 µM 87.8% | [11]; at 33.0 µM 91% | [11]; [18] 97% | [11]; at 50.0 µM 96.8% | [11]; at 100.0 µM 95% | [12]; at 11.0 µM 81% | [12]; at 33.0 µM 95% | [12]; at 100.0 µM 94% | [13]; at 11.0 µM 81% | [13]; at 33.0 µM 94% | [13]; at 100.0 µM 97% | [15]; [17] 83% | [15]; [18] 97% | [15]; at 50.0 µM 96.5% | [16]; at 11.0 µM 82% | [16]; at 33.0 µM 93% | [16]; at 100.0 µM 96%

O=C(Nc1cc(Cl)ccc1Cl)C(Cl)(Cl)Cl
inactive: [1]; at 1.2 µM 1% | [1]; at 3.7 µM 6% | [1]; at 11.0 µM 12% | [1]; at 33.0 µM 22% | [1]; at 100.0 µM 30% | [2]; at 1.2 µM 0% | [2]; at 3.7 µM 2% | [2]; at 11.0 µM 4% | [2]; at 33.0 µM 6% | [2]; at 100.0 µM 6% | [3]; at 1.2 µM 2% | [3]; at 3.7 µM 8% | [3]; at 11.0 µM 14% | [3]; at 33.0 µM 22% | [3]; at 100.0 µM 25% | [4]; at 1.2 µM 1% | [4]; at 3.7 µM 3% | [4]; at 11.0 µM 6% | [4]; at 33.0 µM 5% | [4]; at 100.0 µM -22% | [5]; at 1.2 µM 2% | [5]; at 3.7 µM 6% | [5]; [17] 16% | [5]; at 11.0 µM 13% | [5]; at 33.0 µM 26% | [5]; [18] 41% | [5]; at 50.0 µM 53.9% | [5]; at 100.0 µM 26% | [6]; at 1.2 µM 1% | [6]; at 3.7 µM 6%
